In ChEMBL document CHEMBL3988442, “University of Dundee, Small-Polar-MMV Screening Library” (2021):
The campaign covered roughly 53,000 compounds. About 900 (1.7%) showed an effect of 50% or more. The sample as a whole holds a higher share of strong results than the screen did.

System: Mycobacterium tuberculosis
Test: Cornell - Phenotypic assay to identify agents that inhibit growth of Mycobacterium tuberculosis
Type: functional
Set-up: scale not given: direction of the effect not stated beside the values
Conditions: 10 mM as filed; unlikely as a test dose

Row | Compound | Percent Effect
1 | CCN(CC)CCCNCc1cc2cc(C)ccc2[nH]c1=O | 4.422%
2 | CCOc1cccc2c1OCC(C(=O)NS(=O)(=O)c1ccc(Cl)cc1)=C2 | 104.6983%
3 | CN1CCN(CC(CC(=O)Nc2ccc(Cl)cc2)C(=O)O)CC1 (stereo not drawn) | 46.61%
4 | CN1C(=O)C2(CC(=O)Nc3[nH]ncc32)c2ccc(F)cc21 (stereo not drawn) | 10.37%
5 | CNc1oc(COc2ccc3c(c2)OCO3)nc1C#N | -5.351%
6 | CCn1cc(NC(=O)CN2CCC(Oc3ccccc3C)CC2)c(C)n1 | 45.29%
7 | CCc1ccc(CN(C)C(=O)C(c2ccccc2F)N(C)C)nc1 (stereo not drawn) | 0.2159%
8 | O=C(Cc1nc(-c2ccncc2)n[nH]1)N1CCOCC1 | -3.393%
9 | COc1cccc(NC(=O)c2nc3ccccc3n(C)c2=O)c1 | 19.08%
10 | CCc1ccc2c(C3CN(CC4CCC4)C3)ncn2c1.O=C(O)C(F)(F)F | 77.11%
11 | CCn1cncc1CNc1ccc(-c2nc(CC(C)C)no2)cn1 | 11.21%
12 | O=C(COc1ccc(-c2ccccc2)nc1)NCC1CC1 | 18.89%
13 | CC(=O)Nc1nc(SCc2ccc3c(c2)OCO3)ns1 | 6.348%
14 | CCn1ncnc1C1CC(=O)NCc2nc(N3CCOCC3)sc21 (stereo not drawn) | 3.2%
15 | Cc1cs/c(=N\C(=O)c2c3c(nc4onc(C)c24)CCC3)[nH]1 | 37.19%
16 | COCCN1C(=O)CC(N2CCN(c3ccc(F)cc3)CC2)C1=O (stereo not drawn) | 4.981%
17 | COCCOc1ccc(Cl)c(C(=O)N2CCN(CCO)CC2)n1 | -16.9%
18 | CN(CCC(F)(F)F)Cc1nc2ccccc2c(=O)[nH]1 | 7.133%
19 | Cc1ccc(-c2cc(N)c(=O)n(CC(=O)NCC3CC3)n2)s1 | 90.74%
20 | Cc1cn([C@H]2CCNC[C@]2(C)O)c(=O)[nH]c1=O | 34.03%
21 | N#Cc1ccc(NC2CCN(c3ncccn3)CC2)cc1Cl | 33.47%
22 | CCN(CC)C(=O)CSc1nnc(CCNC(=O)OC(C)(C)C)o1 | -12.06%
23 | Cc1noc(C)c1C(=O)N1CCCC1(C)C(=O)NC1CCCC1 (stereo not drawn) | -3.819%
24 | CCc1noc(CN(Cc2cccs2)CC2CCCO2)n1 (stereo not drawn) | -2.113%
25 | CCCN1C[C@H]2CC[C@@H]1CN(Cc1ccc(-n3cccn3)cc1)C2 | 53.91%

Row | Compound | Percent Effect
26 | CCNC(=O)N1CCN(c2nc3ccccc3n2C)CC1 | 17.71%
27 | Cc1noc(C)c1-c1ccc(C2CCCN2C(=O)c2cnn(C)c2)nc1 (stereo not drawn) | 1.498%
28 | CC(=O)N1CCCC(c2nc(N(C)C)ncc2-c2ccccc2)C1 (stereo not drawn) | 12.04%
29 | CCCS(=O)(=O)N1CCN(c2ccnc(N3CCCCC3)n2)CC1 | 50.94%
30 | Cc1ncncc1C(=O)N1CCOC(C(=O)NC2CCCC2)C1 (stereo not drawn) | -44.04%
31 | CC(C)=CCCC(C)(O)c1cc(C(N)=O)no1 (stereo not drawn) | 37.88%
32 | O=S(=O)(NCC1COc2ccccc2C1)N1CCCC1 (stereo not drawn) | 15.67%
33 | NC1(CN2CCCCC2)CCCCC1 | -23.07%
34 | CCC(C)(C)NC(=O)c1nnn(-c2cccc3c2CCN(C)C3)c1C | -0.0817%
35 | CC(Cn1cccn1)NCc1csc(-c2cccs2)n1 (stereo not drawn) | 61.96%
36 | O=C(Nc1cnc(Oc2ccccc2)nc1)C1CC1 | 23.36%
37 | Cc1cc(-c2ccc(=O)n(CCNC(=O)C3CC3)n2)c(C)o1 | 55.53%
38 | O=C(CC1CCCC1)N1CCC(c2cc3ncccc3c(O)n2)CC1 | -42.1%
39 | CCC(C)NC(=O)Cn1ccc2sc(C)cc2c1=O (stereo not drawn) | 17.39%
40 | O=C(NC1CCN(CC2CCCC2)C1)N1CCC(OCC2CC2)CC1 (stereo not drawn) | 51.36%
41 | Cc1nc(C)c(C(C)NCc2c(C)nn(CC(C)C)c2N(C)C)s1 (stereo not drawn) | 102.6%
42 | CCc1cc(NCCN2CCNC2=O)n2nccc2n1 | -6.964%
43 | O=C(NCc1ccco1)[C@H]1COC[C@H]2CN(Cc3ccoc3)C[C@H]21.O=C(O)C(F)(F)F | -10.46%
44 | CCN(CC1CCCO1)C(=O)Nc1ccc(F)cc1OC (stereo not drawn) | 2.654%
45 | O=C(c1cc2cccc(F)c2[nH]1)N1C[C@@H](O)[C@H](N2CCCC2)C1 | 36.56%
46 | COc1ccccc1C(=O)N1CC(=O)N(CC(C)C)CC(O)C1 (stereo not drawn) | 11.6%
47 | CNC(=O)CN1CCOCC12CCN(C(=O)c1ccc(C)cc1)CC2.O=C(O)C(F)(F)F | 15.73%
48 | CC(C#N)CN(C)C(=O)CCNC(=O)OC(C)(C)C (stereo not drawn) | 19.92%
49 | Cc1c(CN(C)c2cc(C3CCCNC3)ncn2)[nH]c2ccccc12 (stereo not drawn) | 61.5%
50 | Cn1ncc(NC(=O)c2noc3c2CCCC3)c1C(=O)N1CCCCC1 | 1.181%

Row | Compound | Percent Effect
51 | Cn1cc(CN2CCCC23CCN(c2nc4ccccc4s2)CC3)cn1 | 13.88%
52 | Cc1noc(-c2cnc(NC3CC3)nc2-c2ccco2)c1C | 21.85%
53 | CC(C)C(=O)N1CCC(c2nc3ccccn3c2NC(C)(C)C)CC1 | 44.44%
54 | COc1ncc(-c2cc(NCCN(C)C)nc3[nH]ccc23)c(OC)n1 | -22.77%
55 | CS(=O)(=O)N[C@@H]1CN(C(=O)c2ccccn2)[C@@H]2CCCO[C@@H]21.O=C(O)C(F)(F)F | 24.81%
56 | Nc1nccc(C2CN(Cc3ccc(-c4ccccc4C(=O)O)o3)C2)n1 | 40.18%
57 | CCN(CC)C(=O)c1cc(C2(C)CCN(C(C)=O)CC2)nc(C)n1 | 3.743%
58 | CN1CCC(N(C)C(=O)c2cnc3c(cnn3C3CCCC3)c2)CC1 | 15.63%
59 | CC(C)CC(=O)N1CC(=O)c2sc(NCCc3ccccc3)nc2C1 | -41.09%
60 | COCCN(C)C[C@H]1C[C@H](CO)CN(C(=O)c2ccn(C)c(=O)c2)C1 | 18.02%
61 | Cc1nnc(NC(=O)c2cc(S(=O)(=O)N3CCSCC3)c[nH]2)s1 | -1.205%
62 | CN(CCc1nc2ccccc2c(=O)[nH]1)CCC(F)(F)F | 95.2%
63 | NC(=O)c1ccc(NC(=O)N2CCN(c3cccs3)CC2)c(F)c1 | 54.78%
64 | CCCc1nc(N2CCC(C)CC2)c2c(n1)c(C)nn2CC | 17.45%
65 | Cc1cc2c(cc1Cl)C=CC1(CCN(CC(=O)N3CCCC3)CC1)O2 | 63.41%
66 | N#Cc1cccc(S(=O)(=O)Nc2c(F)cccc2N2CCCC2)c1 | 53.51%
67 | COc1ccccc1CCN(C)C(C)c1nc(-c2cccnc2)no1 (stereo not drawn) | -40.91%
68 | CNC(=O)C1CN(C)CCN(C(=O)CCn2nnc3ccccc32)C1 (stereo not drawn) | 37.61%
69 | Cc1ccc(CN2CCN(c3ccc(F)cn3)CC2=O)cc1C | 39.83%
70 | CCC(CO)N(Cc1cccnc1)C(=O)c1ccncc1F (stereo not drawn) | 1.978%
71 | Cc1nn(C)cc1-c1cc(C(F)(F)F)nc(NC2CCCCC2)n1 | 22.2%
72 | O=C(NCCc1cccs1)C1(N2CCCCC2)Cc2ccccc2C1 | 15.22%
73 | CC(C)[C@H](NC(=O)N1CCN(c2ccc(Cl)cc2)CC1)C(=O)NC1CC1 | 4.583%
74 | COCCNC(=O)c1ccccc1-n1cc(CN)cn1 | -18.17%
75 | O=C(c1cc[nH]n1)N1CCOCC2(C1)CN(c1ccccc1)C(=O)CO2 (stereo not drawn) | 56%

Row | Compound | Percent Effect
76 | Cc1cc(CN2CCN(CC3CC3)[C@@H]3CS(=O)(=O)C[C@@H]32)cc(C)c1O | 106.4%
77 | COc1c(C)cnc(CN(C)C(=O)c2cccc(NC(N)=O)c2)c1C | 25.72%
78 | O=C(O)C(F)(F)F.O=C1CC(c2ccncc2)C2(CCN(C(=O)c3ccc[nH]3)CC2)N1 (stereo not drawn) | -25.12%
79 | CNC(=O)C1CN(C(=O)c2cccs2)CCN(S(C)(=O)=O)C1 (stereo not drawn) | 18.15%
80 | Cc1ccc(CN2CC[C@H]3OCC[C@@H](c4nc(C)no4)[C@H]3C2)cc1 | 12.84%
81 | COc1cccc(C2CC(=O)Nc3nc(N)sc32)c1OC (stereo not drawn) | 76.98%
82 | CN(C)CCCNCCC(Cc1ccccc1)C1CCOC(C)(C)C1.O=C(O)C(=O)O (stereo not drawn) | 18.5%
83 | CS(=O)(=O)N1CCN(c2ccnc(N3CCCC3)n2)CC1 | 7.415%
84 | O=S(=O)(Nc1c(F)cccc1N1CCCC1)c1cncc(F)c1 | 35.26%
85 | CCCNc1nc(CS(=O)(=O)c2ccccc2)cs1 | -0.8742%
86 | NC(=O)C1CCCN(Cc2ccc(C(=O)Nc3cnns3)cc2)C1 (stereo not drawn) | 2.81%
87 | COCCNc1ccc(CC2CCCN(C3CCCC3)C2)nn1 (stereo not drawn) | 39.43%
88 | O=C(O)C(F)(F)F.O=C(c1cocn1)N1C[C@H]2CCC[C@@]2(COc2ccccn2)C1 | 78.33%
89 | Cc1ccc(S(=O)(=O)NCCNc2cc(-n3cccc3)ncn2)c(C)c1 | 53.05%
90 | Cc1ncsc1-c1cc(C(=O)NCCO)ccn1 | 0.2276%
91 | CCC(C)(C)n1nnnc1C(c1cccs1)N1CCc2ccccc2C1 (stereo not drawn) | 77.94%
92 | N#CCCCOc1cccnc1NC(=O)CC1CCCCC1 | -14.31%
93 | Nc1cc(-c2cccs2)nn(CC(=O)NCC2CCCCC2)c1=O | 91.2%
94 | CCOc1c(Cl)cccc1NCc1cc(C)on1 | 15.54%
95 | CN(C)CCN1CCC2(CC1)CN(c1cccnc1)C(=O)CO2 | -2.61%
96 | Cc1nnc(NCc2ccc(N3CCC(CO)CC3)cc2)c(C#N)c1C | -12.64%
97 | COc1ccc(CN2CC[C@@H]3[C@H]2CCC(=O)N3c2cnn(C)c2)cc1.O=C(O)C(F)(F)F | -0.7852%
98 | CCn1nc(C)c(CNC(=O)c2nnc3ccc(Cl)cc3n2)c1C | 64.24%
